As usually defined, the viability is a read-out of living cells in per cent, often relative to untreated cells. What is called inhibition is the change of the read-out against control, counted positive when it falls.

A short description of experiment [1]: P. berghei load reduction in hepatocytes – cell-based, HepG2, luciferase luminescence, HepG2 viability, primary screen (AID 624349; in the data active means parasite load remaining mostly below about 12%, no sharp cut-off; inactive means mostly above about 10%;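 further: 100% = mean of DMSO negative control wells on the same plate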). To be noted: P. berghei liver stage in HepG2, luciferase luminescence, concentration not given here; parasite load remaining: stronger effect = lower value; viability: measured here: HepG2 viability without parasites.
Experiment [2] in a line: signal quenchers or enhancers, Cy5 substrate/SSB – biochemical, NIH Clinical Collection, E. coli SSB, artefact control for HCV NS3 helicase inhibitor project (AID 743268; call rule not given here). To be noted: Cy5-oligo bound E. coli SSB, fluorescence interference.
The subject of experiment [3] is Hepatitis C virus NS3 helicase. The experiment in a line: blockers of NS3h binding to DNA – biochemical, fluorescence polarization, NIH Clinical Collection, primary screen (AID 743270; call rule not given here). To be noted: NS3 helicase binding to Cy5-dT15 DNA, stronger effect = higher value, concentration not given here.
Experiment [4] concerns the target Single-stranded DNA-binding protein (Escherichia coli (strain K12)) (UniProt P0AGE0). Description: SSB-ssDNA binding inhibitors – biochemical, fluorescence polarization, NIH Clinical Collection, counter-screen for HCV NS3 helicase inhibitor project (AID 743271; in the data active means inhibition above about 28%). To be noted: E. coli SSB-DNA binding, stronger effect = higher value, concentration not given here. (In fluorescence polarisation assays a small probe gives low polarisation when free and higher when bound to something large.)

Experiment [5] is described as follows: compounds distorting NS3 helicase fluorescence signal – biochemical, NIH Clinical Collection, artefact control for HCV NS3 helicase inhibitor project (AID 743272; call rule not given here;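 further: HCV NS3 helicase with a Cy5 labelled single stranded DNA probe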). To be noted: fluorescence interference counterscreen, HCV NS3 helicase assay; stronger effect = lower value. For orientation: Counterscreens check selectivity or assay interference.
The target of experiment [6] is 6-phosphogluconate dehydrogenase, decarboxylating (Homo sapiens) (UniProt P52209). Description: inhibition of human phosphogluconate dehydrogenase – biochemical, recombinant enzyme, NADPH absorbance, primary screen (AID 1159550;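 active means at least 20% inhibition of 6-phosphogluconate dehydrogenase activity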). To be noted: recombinant 6PGD, NADPH absorbance 341 nm; at 10 µM; stronger effect = higher value.
Chain of 6-phosphogluconate dehydrogenase, decarboxylating (Homo sapiens) (P52209 whole entry, looked up): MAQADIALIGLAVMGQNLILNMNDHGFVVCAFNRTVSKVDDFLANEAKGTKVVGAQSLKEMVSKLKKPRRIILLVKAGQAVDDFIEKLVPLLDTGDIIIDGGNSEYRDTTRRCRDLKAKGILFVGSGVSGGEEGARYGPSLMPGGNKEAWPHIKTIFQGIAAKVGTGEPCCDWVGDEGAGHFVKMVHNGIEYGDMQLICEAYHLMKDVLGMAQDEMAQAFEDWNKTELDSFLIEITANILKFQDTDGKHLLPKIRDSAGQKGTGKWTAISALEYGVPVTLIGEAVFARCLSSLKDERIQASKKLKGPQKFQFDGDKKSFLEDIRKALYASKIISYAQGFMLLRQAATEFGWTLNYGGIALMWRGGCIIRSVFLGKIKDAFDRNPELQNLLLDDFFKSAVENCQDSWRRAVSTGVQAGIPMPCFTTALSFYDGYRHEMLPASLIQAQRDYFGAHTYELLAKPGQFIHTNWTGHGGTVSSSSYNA
Experiment [7] is described as follows: viability loss with induced miR-34 in A549 – imaging, A549 dox-inducible miR-34, nuclei and caspase counts, primary screen (AID 1347080;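 active means compounds whose cell count with miR-34 switched on is under 0.7 times the count with it off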). To be noted: A549 miR-34 inducible, Hoechst nuclei count, 48 h.
Experiment [8] can be described thus: MELAS cybrid and Rieske KO viability enhancers – cell-based, MELAS cybrids, Rieske KO mouse fibroblasts, CellTiter-Glo, primary screen (AID 1508586;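 active means mean z-score across replicates of 1.96 or higher in either the MELAS or the Rieske mutant cell line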;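 further: z relative to plate mean and SD of compound and empty wells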). To be noted: low glucose.
Experiment [9] concerns the target NAD(+) hydrolase SARM1 (Homo sapiens) (UniProt Q6SZW1). The experiment in a line: blocking NAD cleavage by SARM1 SAM-TIR – cell lysate, NAD-Glo luminescence (AID 1508614;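 active means compound whose remaining NAD level is above about 45 nM, limit read from the data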). To be noted: SAM-TIR HEK293T lysate NADase, at 1 µM, stronger effect = higher value.
Experiment [10] deals with Mitogen-activated protein kinase 7 (Homo sapiens) (UniProt Q13164). The experiment in a line: Gal4-ERK5 driven luciferase induction – cell-based, HTS, primary screen (AID 1508626;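 active means luciferase signal above three times the same-plate solvent-only control wells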;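 further: luciferase driven by Gal4-ERK5 fusion binding five Gal4 sites before minimal TATA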). The conditions noted are these: HeLa Gal4-ERK5 transactivation, 18 h, at 5 µM, stronger effect = higher value.
Chain of Mitogen-activated protein kinase 7 (Homo sapiens) (Q13164 whole entry, looked up, the tested form may be a part): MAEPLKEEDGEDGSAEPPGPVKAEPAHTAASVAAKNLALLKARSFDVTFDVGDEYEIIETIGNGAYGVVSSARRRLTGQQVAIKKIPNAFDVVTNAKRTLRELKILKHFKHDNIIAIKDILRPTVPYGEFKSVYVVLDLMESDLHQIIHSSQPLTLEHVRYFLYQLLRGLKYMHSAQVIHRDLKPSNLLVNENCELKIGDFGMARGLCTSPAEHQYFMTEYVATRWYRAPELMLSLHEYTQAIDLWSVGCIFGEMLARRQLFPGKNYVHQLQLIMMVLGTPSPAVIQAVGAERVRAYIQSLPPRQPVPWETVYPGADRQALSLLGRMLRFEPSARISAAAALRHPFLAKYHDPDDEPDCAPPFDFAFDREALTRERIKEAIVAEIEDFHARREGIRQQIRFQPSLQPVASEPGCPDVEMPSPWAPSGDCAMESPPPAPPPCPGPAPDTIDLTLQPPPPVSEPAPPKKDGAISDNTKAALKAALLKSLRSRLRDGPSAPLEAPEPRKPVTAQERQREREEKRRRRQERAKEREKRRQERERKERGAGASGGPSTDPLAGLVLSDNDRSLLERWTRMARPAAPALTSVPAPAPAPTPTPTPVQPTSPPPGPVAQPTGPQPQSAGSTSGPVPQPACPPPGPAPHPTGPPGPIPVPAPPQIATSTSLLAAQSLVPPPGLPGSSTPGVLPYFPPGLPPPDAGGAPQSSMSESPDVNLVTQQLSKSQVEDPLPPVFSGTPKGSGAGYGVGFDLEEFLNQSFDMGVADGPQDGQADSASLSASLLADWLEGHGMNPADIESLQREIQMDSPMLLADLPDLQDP
A short description of experiment [11]: galactose survival enhancers in mitochondrial complex I cybrids – cell-based, galactose medium, ATP luminescence, primary screen (AID 1645843;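 active means z-score of at least 1.8 in each of two replicates, scored against plate mean and spread of sample wells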;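 further: positive z means more ATP and so rescue of galactose-driven cybrid death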). To be noted: complex I mutant cybrid cells, 72 h, stronger effect = higher value.
The test system of experiment [12] is F380Y. The experiment in a line: BK channel mutant inhibitors and activators – cell-based, U2OS BacMam, thallium flux, beta subunits, selectivity assay, profiling panel (AID 1259406).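 Further: initial slope of Thallos dye fluorescence rise after thallium is added; log ratio against the mean of 0.3% DMSO vehicle wells on the same plate.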 The conditions noted are these: U2OS BacMam BK variants, at 30 µM.
Experiment [13] deals with F380Y/beta2Delta. Described as above. To be noted: U2OS BacMam BK variants, at 30 µM.
Experiment [14] deals with Calcium-activated potassium channel subunit alpha-1 (Homo sapiens) + Leucine-rich repeat-containing protein 26 (Homo sapiens) (UniProt Q12791+Q2I0M4). Described as above. To be noted: U2OS BacMam BK variants, F380Y/Slo1WT/gamma1, at 30 µM.
Chain of Calcium-activated potassium channel subunit alpha-1 (Homo sapiens) + Leucine-rich repeat-containing protein 26 (Homo sapiens) (Q2I0M4 whole entry, looked up, one chain of several): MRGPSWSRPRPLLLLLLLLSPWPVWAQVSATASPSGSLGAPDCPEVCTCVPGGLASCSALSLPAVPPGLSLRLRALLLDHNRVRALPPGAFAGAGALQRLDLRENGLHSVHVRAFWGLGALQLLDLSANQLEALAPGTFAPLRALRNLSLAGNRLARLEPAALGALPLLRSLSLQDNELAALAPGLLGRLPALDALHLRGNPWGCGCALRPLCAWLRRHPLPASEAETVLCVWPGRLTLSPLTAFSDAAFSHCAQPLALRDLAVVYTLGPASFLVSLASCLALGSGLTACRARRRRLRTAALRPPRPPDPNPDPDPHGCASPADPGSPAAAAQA
For experiment [15], the system named is R275C. Described as above. To be noted: U2OS BacMam BK variants, at 30 µM.
Experiment [16] concerns R275C/beta1. The description is as above. To be noted: U2OS BacMam BK variants, at 30 µM.
In experiment [17] the test system is R275C/beta2Delta. The experiment is described as above. The conditions noted are these: U2OS BacMam BK variants, at 30 µM.
The nature of experiment [18]: modulation of C. elegans fzo-1 (AID 1259413; call rule not given here;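 further: fzo-1 mutant C. elegans worms in liquid wells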). To be noted: C. elegans fzo-1 modulator screen, mean read-out; stronger effect = higher value.
Experiment [19] can be described thus: EMT-state selective cytotoxicity in co-culture – imaging, PC-3E GFP, TEM4-18 mCherry, primary screen (AID 1345086;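 active means compounds killing one labelled cell type while sparing the other, by normalised counts and ratio limits, not self-fluorescent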;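 on all read-outs here: cells exposed to compound for 72 h before imaging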;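 on red/green cell ratio (normalised): normalised mesenchymal count divided by normalised epithelial count so high means epithelial killing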). To be noted: PC-3E GFP / TEM4-18 mCherry co-culture, imaging cell counts, at 1 µM; for red/green cell ratio (normalised): actives lie on both sides, counts scaled to control wells, 1 = unselective.
[20] abbreviates: MELAS cybrid survival, CellTiter-Glo 48 h, stronger effect = higher value.
Setting [21] is: Rieske KO mouse fibroblast survival, CellTiter-Glo 72 h.
[22] abbreviates: measured here: epithelial PC-3E GFP cell survival.
Setting [23] is: measured here: mesenchymal TEM4-18 mCherry cell survival.

Molecules are shown by their SMILES. Several values for one entry are separate records, joined by “and”; a condition that tells them apart may be missing. Equal entries are not always repeated. Activity calls are given as the source filed them.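 How the source made its calls, unless noted: active means thallium flux through the channel raised or lowered by more than 3 SD from vehicle-only wells, actives on both sides; inactive means the rest.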

Chain of NAD(+) hydrolase SARM1 (Homo sapiens) (Q6SZW1 whole entry, looked up, the tested form may be a part): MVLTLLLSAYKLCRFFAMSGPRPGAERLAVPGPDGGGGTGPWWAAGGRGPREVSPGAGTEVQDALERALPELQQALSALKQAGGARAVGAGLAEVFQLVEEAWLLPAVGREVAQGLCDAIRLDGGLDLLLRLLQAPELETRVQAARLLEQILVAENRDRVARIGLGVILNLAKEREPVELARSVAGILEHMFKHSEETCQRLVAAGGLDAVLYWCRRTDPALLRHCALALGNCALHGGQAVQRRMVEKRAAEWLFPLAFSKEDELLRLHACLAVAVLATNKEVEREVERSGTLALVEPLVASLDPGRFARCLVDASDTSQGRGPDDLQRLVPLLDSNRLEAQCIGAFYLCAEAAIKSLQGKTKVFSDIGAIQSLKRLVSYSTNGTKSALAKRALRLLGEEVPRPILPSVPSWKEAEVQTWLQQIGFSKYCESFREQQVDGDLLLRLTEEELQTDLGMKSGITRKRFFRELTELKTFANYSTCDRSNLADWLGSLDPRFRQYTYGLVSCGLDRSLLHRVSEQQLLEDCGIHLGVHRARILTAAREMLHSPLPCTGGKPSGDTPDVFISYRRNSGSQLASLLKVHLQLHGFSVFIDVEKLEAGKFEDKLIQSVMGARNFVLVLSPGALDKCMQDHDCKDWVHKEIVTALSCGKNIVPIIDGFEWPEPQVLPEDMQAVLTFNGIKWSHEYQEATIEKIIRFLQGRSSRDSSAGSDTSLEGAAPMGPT

Regarding `C[C@H](CCC(=O)O)[C@H]1CC[C@H]2[C@@H]3[C@@H](O)C[C@@H]4C[C@H](O)CC[C@]4(C)[C@H]3CC[C@]12C`, in experiment [1], the parasite load remaining was 52.5% (inactive) and 128% (inactive). In addition, the viability in experiment [1] was 109% and 101%. For the same compound, the results for the fluorescence ratio in experiment [2] and in experiment [5] were 0.99 (inactive) and 0.97 (inactive), respectively. Moreover, the inhibition in experiment [3] was -1.36% (inactive); in [4], 1.81% (inactive); in [6], -17.2% (inactive). Also, the fold change in experiment [7] (stronger effect = lower value, cell number ratio, induced over uninduced) was 1 (inactive) and 0.854 (inactive); in experiment [7] (measured here: relative caspase fold change +Dox/-Dox) it was 1.43 and 1.31. Besides, the cell count in experiment [7] (measured here: total cells with miR-34 induction, stronger effect = lower value) is 10300 and 8440; in [7] (measured here: total cells without miR-34 induction), 10300 and 9880. Besides, the z-score was -0.323 (inactive) in [8] (setting [20]), -0.919 in experiment [8] (setting [21]) and -0.425 (inactive) in experiment [11]. For the same compound, the remaining NAD in [9] was 10 nM (inactive). Besides, the luciferase signal in experiment [10] was 36 AU (inactive). In addition, the log fold change Tl+ flux was 0.0594 (inactive) in experiment [12]; 0.0428 (inactive) in experiment [13]; 0.00339 (inactive) in experiment [14]; 0.0817 (inactive) in experiment [15]; 0.198 (active) in experiment [16]; 0.142 (active) in experiment [17].
As for `CCCC1O[C@@H]2C[C@H]3[C@@H]4CCC5=CC(=O)C=C[C@]5(C)[C@H]4[C@@H](O)C[C@]3(C)[C@]2(C(=O)CO)O1` (some centres undefined), the parasite load remaining in [1] was 14% (inactive) and 67.2% (inactive) and 78.7% (inactive). Further, in [1], the viability was 116% and 115% and 75.3%. Also, the fluorescence ratio in experiment [2] was 1.05 (inactive); in experiment [5] it was 0.99 (inactive). In addition, the inhibition is -1.36% (inactive) in experiment [3], 1.05% (inactive) in experiment [4] and -12.1% (inactive) in [6]. In addition, the figures for the z-score in experiment [8] (setting [20]) and in [8] (setting [21]) were -0.382 (inactive) and -0.0716, respectively. In addition, the remaining NAD in [9] was 10 nM (inactive). For the same compound, the luciferase signal in [10] was 96 AU (inactive). For the same compound, the log fold change Tl+ flux in [12] is 0.198 (active); in experiment [13] it was 0.159 (active); in [14], 0.0553 (inactive); in experiment [15], 0.0776 (inactive); in [16], 0.133 (active); in [17], 0.115 (active).
For the compound `CC(CCc1ccccc1)NCC(O)c1ccc(O)c(C(N)=O)c1` (centres undefined), the fluorescence ratio in experiment [2] was 1.06 (inactive); in experiment [5], 1.02 (inactive). For the same compound, the figures for the inhibition in [3], in experiment [4] and in experiment [6] were -2.27% (inactive), -5.05% (inactive) and 0.489% (inactive), respectively. Besides, the mean signal in experiment [18] was 243 (inactive). Besides, the red/green cell ratio (normalised) in [19] is 1.34 (inactive). Also, the normalised cell number in [19] (setting [22]) was 0.93; in experiment [19] (setting [23]), 1.24. Moreover, the z-score is -0.172 (inactive) and 0.637 (inactive) in [8] (setting [20]); -0.173 and -0.159 in experiment [8] (setting [21]); -0.94 (inactive) and 0.995 (inactive) in [11]. Further, the remaining NAD in experiment [9] is 10 nM (inactive). For the same compound, the luciferase signal in [10] was 116 AU (inactive). Moreover, the log fold change Tl+ flux in experiment [12] was 0.0689 (inactive); in experiment [13] it was 0.0329 (inactive); in experiment [14] it was 0.00974 (inactive); in [15], -0.0121 (inactive); in experiment [16], 0.0332 (inactive); in experiment [17], 0.0956 (inactive).
Regarding `Cc1ccc(N(CC2=NCCN2)c2cccc(O)c2)cc1`, the inhibition in [6] is -2.41% (inactive). Besides, the mean signal in experiment [18] was 229 (inactive). Further, the red/green cell ratio (normalised) in experiment [19] was 1 (inactive). Further, the normalised cell number in experiment [19] (setting [22]) is 0.96; in experiment [19] (setting [23]), 0.97. Also, the z-score was 0.136 (inactive) and 0.319 (inactive) and 0.784 (inactive) in experiment [8] (setting [20]); -0.0354 and 0.524 and 0.332 in [8] (setting [21]); -0.355 (inactive) and 0.035 (inactive) in [11]. In [9], the remaining NAD is 10 nM (inactive). Besides, the luciferase signal in experiment [10] is 116 AU (inactive).
